In the library only some 3.3% were active in any assay of this set; here they are far more common.
DRD3 agonist: activates the human D3 dopamine receptor. P35462. D3R DiscoveRx beta-arrestin cells, luminescence, 90 min. max activation, %. actives 0.58% (n = 410,000). AID 652048; in the data active = max activation above about 30%; also: 0% is about no effect
Target sequence (P35462 whole entry, looked up): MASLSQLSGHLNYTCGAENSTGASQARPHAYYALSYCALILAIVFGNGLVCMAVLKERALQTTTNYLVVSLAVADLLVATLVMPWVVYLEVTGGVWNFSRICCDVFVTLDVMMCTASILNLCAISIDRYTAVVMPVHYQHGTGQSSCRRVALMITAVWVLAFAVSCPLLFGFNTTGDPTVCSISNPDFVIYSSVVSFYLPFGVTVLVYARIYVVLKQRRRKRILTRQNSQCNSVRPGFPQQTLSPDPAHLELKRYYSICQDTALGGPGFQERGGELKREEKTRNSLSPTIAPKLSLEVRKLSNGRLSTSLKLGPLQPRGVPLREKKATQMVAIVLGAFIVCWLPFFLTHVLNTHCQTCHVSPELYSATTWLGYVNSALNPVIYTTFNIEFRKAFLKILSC
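Agonist mode: compounds and dopamine controls were applied to plated cells for 90 min at 37 degrees C after an overnight attachment at 1500 cells/well. Luminescent read-out followed 30 - 60 minutes at room temperature with DiscoveRx detection reagent.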
PI4K2A inh: inhibitors of human PI4K2A. Q9BTU6. purified PI4K2A, ADP-Glo luminescence, 1 h; active compounds read low. activity change, negative = inhibition, % at 76.9 µM. actives 0.13% (n = 420,000); in the data active = activity change below about -50%; inconclusive = mostly about -30% to -49%;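 also: -100% = wells without enzyme as full effect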
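PI4K2A activity was measured by ADP-Glo luminescence: enzyme (4 ug/mL stock) and phosphatidylinositol (1.2 mM stock) in Tris pH 7.5/MgCl2/EGTA/Triton X-100 buffer were reacted with ATP (300 microM stock) for one hour at ambient temperature.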
D3 antag: antagonists of human D3 dopamine receptor | P35462 | D3R cells, DiscoveRx beta-arrestin luminescence, antagonist mode; active compounds read low | max response, negative = inhibition, % | actives 2.5% (n = 360,000); in the data active = max response below about -50%; inconclusive = no clear call, values can overlap the other calls; also: % is scaled to controls: 0 for no effect and ±100 for the full control effect
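Cells plated overnight at 1500 cells/well, then exposed to library compounds with dopamine controls for 90 minutes at 37 degrees C. DiscoveRx reagent added for 30–60 minutes at room temperature; luminescence read, quantitative HTS format.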
PI5P4K alpha inh: blocks human PI5P4K alpha kinase activity. PI5P4Kalpha enzyme, ADP-Glo luminescence, 60 min; active compounds read low. max response, %. actives 1.2% (n = 330,000). AID 652105; active = max response of -50% or lower; inconclusive = between -30% and -50%; inactive = -30% or higher; also: value at the top dose of about 77 µM; % is scaled to controls: 0 for no effect and ±100 for the full control effect
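Compounds were pin-transferred onto PI5P4Kalpha and substrate in HEPES pH 7.4 buffer with EGTA, CHAPS and 5% DMSO. ATP (5 microM final) started the reaction, which ran 60 minutes at room temperature before ADP-Glo detection.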
LDHA inh: blocks human lactate dehydrogenase A; actives 0.15% (n = 480,000); AID 1347041; purified LDHA, NADH/diaphorase-resazurin fluorescence; active compounds read low; P00338; activity change, % (values are at about 110 or 230 µM); in the data active = activity change below about -30%; inconclusive = mostly about -25% to -30%;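 also: plate controls were DMSO wells for no effect and wells without enzyme for full effect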
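LDH5 2 nM; NADH 0.06 mM, pyruvate 0.2 mM; 200 mM Tris pH 7.4, EDTA, Tween-20; 5 min RT. Detection: diaphorase 0.133 mg/mL + resazurin 37 µM, fluorescence ex540/em590 at 0 and 20 min; normalized to enzyme-free and DMSO wells.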
Active calls of the source: *; ? = inconclusive; / = no result shown; ! = not active in a repeat.

SMILES | DRD3 agonist | PI4K2A inh | D3 antag | PI5P4K alpha inh | LDHA inh
O=C(COc1ccc2ccc(=O)oc2c1)N1CC[C@@]2(O)CCCC[C@H]2C1 | -5 | -7 | 4 | -2 | -8
NNc1nc(Nc2ccccc2)nc(Nc2ccccc2)n1 | -24 | -1 | -52* | -7 | 2
CC(C)(C)C(=O)c1c(N)[nH]c(C(=O)c2ccccc2)c1-c1ccccc1Br | -5 | 0 | -13 | -1 | 3
COc1ccc(N=c2oc3c(OC)cccc3cc2C(=O)NCc2ccco2)cc1OC | 33* | 0 | 18 | / | 4
Cc1ccc(C(=O)N[C@@H](C)CN2C3=NC[C@H](C(C)C)N3C[C@H]2Cc2ccc(O)cc2)cc1Br | -41 | 1 | -18 | ? | 0
CC(=O)N1CCN(C(=O)CSc2cc(C)c3cc(C)cc(C)c3n2)CC1 | / | / | / | / | -1
CC1CCN(C(C)C(=O)Nc2ccccc2-c2ccccc2)CC1 (configuration not stated) | -6 | -6 | -56* | 0 | -16
Cn1c(Cn2c(=O)sc3ccccc32)nnc1SCC(=O)NCc1ccccc1 | -9 | 0 | -63* | 1 | -8
CCOC(=O)CN1C(C(=O)c2ccccc2)=C(OC(=O)c2ccccc2)c2ccccc2S1(=O)=O | 49* | 58 | / | / | 3
CC(=O)c1cn(CCOc2cccc3ccccc23)c2ccccc12 | / | / | / | / | -3
C=CCN1C[C@H](C(=O)N(CCCN(C)C)C(=O)NCC)C[C@@H]2c3cccc4[nH]cc(c34)C[C@H]21 | 67* | 0 | / | / | /
COc1ccc(OCc2nnc(SC(C)C(=O)Nc3ccc(N4CCOCC4)cc3)n2C)cc1 (configuration not stated) | -11 | -7 | -77* | 0 | -2
Cc1ccc(N2NC(=O)/C(=C\c3cc4c(cc3[N+](=O)[O-])OCO4)C2=O)cc1C | 0 | -4 | 5 | -57* | 3
CC(CC(=O)Nc1ccc2c(c1)c(=O)n(C)n2-c1cccs1)c1ccccc1 (configuration not stated) | -16 | -1 | -53* | -24 | -6
c1ccc(Nc2nc(NC3CCCCCC3)nc3c2cnn3-c2ccccc2)cc1 | / | / | / | / | 11
Cc1cccc(C)c1NC(=O)C(NC=O)c1ccc(Cl)cc1 (configuration not stated) | -6 | -2 | -56* | 4 | -2
CC(=O)NCCNC(=O)c1ccc2ccccc2n1 | / | / | / | / | -31*
N=C1/C(=C\c2coc3ccccc3c2=O)C(=O)N=C2SC(c3ccncc3)=NN12 | -11 | -20 | ? | -74* | 2
O=C(CCOc1cccc(Cl)c1)N1CCC(c2nnc3n2CCC3)CC1 | / | / | / | / | -5
O=C(Nc1c(-c2ccccc2)[nH][nH]c1=O)c1ccc2c(c1)OCO2 | -3 | ? | -12 | 2 | 7
Cc1cccc(N2C(=O)CS/C2=N\NC(=O)c2cccnc2)c1C | 6 | -3 | 9 | 5 | -7
COc1ccc(CN2CCN(S(=O)(=O)c3ccccc3)CC2)c(OC)c1 | -19 | 9 | -70* | / | -24
CCOC(=O)c1cccc(C2=CC(=O)C[C@H](c3ccc(OC)c(OC)c3)C2)c1 | 52* | -3 | 88 | 5 | 0
CSc1nc(-c2ccccc2)[nH]c(=S)c1C(C)=O | -8 | -2 | -93* | -21 | -8
CCOc1cc(/C=C2\N=C(SCC)SC2=O)cc([N+](=O)[O-])c1OC(C)=O | -8 | 7 | -97* | -68* | 9
SMILES | DRD3 agonist | PI4K2A inh | D3 antag | PI5P4K alpha inh | LDHA inh
O=C(Nc1ccc(NC(=O)C(F)(F)C(F)(F)OC(F)(F)F)cc1)C(F)(F)C(F)(F)OC(F)(F)F | / | / | / | / | -2
COc1cccc(-c2cc(CC3(O)CCN(CCCc4ccccc4)CC3)on2)c1 | -3 | -10 | -96* | -8 | 0
Cc1[nH]n(C(N)=S)c(=O)c1N=Nc1ccc(S(=O)(=O)N2CCCC2)cc1 | 5 | 13 | -78* | ? | -5
CCOC(=O)N1CCN(Cc2cc(=O)oc3c(C)c(C)ccc23)CC1 | / | / | / | / | 2
COc1cc(C(=O)Nc2sc(C(=O)OC(C)C)c(C)c2C#N)cc(OC)c1OC | / | / | / | / | -8
COC(=O)C1CCN(Cc2cc(=O)oc3cc(C)c(Cl)cc23)CC1 | 95* | 1 | 4 | 16 | -3
O=C(CCc1nc2ccccc2c(=O)[nH]1)N1CCN(C/C=C/c2ccccc2)CC1 | -1 | -5 | -16 | 1 | 1
O=C(Nc1nc2ccccc2n1Cc1ccc(Cl)cc1)c1ccco1 | -2 | 0 | -60* | / | -10
CCOc1cc(C=O)ccc1OC(=O)c1cccc2ccccc12 | / | / | / | / | 1
C=CCn1c2ccccc2c2nnc(SCCCn3c(=O)[nH]c4ccccc43)nc21 | 32* | -4 | 80 | 8 | -2
N#Cc1ccc(OCC(O)CN2CCN(c3nccs3)CC2)cc1 (configuration not stated) | / | / | / | / | -2
Cc1ccccc1NC1(C#N)C(=O)Nc2ccccc21 (configuration not stated) | -3 | 8 | -9 | -3 | 4
COc1ccc2[nH]c(=O)c(CN(c3ccccc3)S(=O)(=O)c3ccccc3)cc2c1 | 33* | 1 | 28 | -2 | 5
CC(=O)N1CCC(C(=O)Nc2cc(C)ccn2)CC1 | / | / | / | / | 1
OCC1(CCCc2ccccc2)CCN(C2CCC2)CC1 | -8 | 0 | -6 | -2 | -10
CCN(CC)c1nc2ccccc2nc1C(=O)Nc1ccc(C)cc1 | / | / | / | / | 9
Cn1c(Sc2ccc(C(=O)O)cc2[N+](=O)[O-])nnc1-c1ccccc1 | -16 | 2 | -2 | -77* | -2
COc1cccc(/C=N/n2c(COc3ccccc3)n[nH]c2=S)c1OC | 0 | 4 | -6 | -4 | -12
COc1ccc(/C=C2\CCc3ccccc3C2=O)cc1Cn1nc(C)cc1C | 1 | 3 | -79* | 4 | 4
Cc1ccc(Cl)cc1NC(=O)CC1Sc2ccccc2NC1=O (configuration not stated) | -7 | 1 | / | / | -3
COCc1ccc(-c2c(-c3ccsc3)oc(=O)c3cc(OC)c(OC)cc23)cc1 | 42* | -7 | 121 | 1 | -5
Cc1cc(N2CCCCCC2)n2nc(Cc3ccccc3)nc2n1 | / | / | / | / | -1
COc1cc(C(=O)Oc2c(CN3CCOCC3)cc(Cl)c3cccnc23)cc(OC)c1OC | -38 | -21 | -111* | -6 | 11
CCCCCCCCCCSCCC(=O)O | / | / | / | / | 0
CC1=CC(=O)C=C(C)C1=NOC(=O)c1cccc([N+](=O)[O-])c1 | 8 | -2 | -83* | -2 | 22
CC(=O)Nc1ccc(-n2c(=O)c3ccccc3c3ccccc3c2=O)cc1 | -13 | 0 | -88* | 1 | -7
Cc1ccc(S(=O)(=O)N2CCN(c3ccc([N+](=O)[O-])c4cccnc34)CC2)cc1 | -6 | 2 | -22 | -3 | -31*!
Cc1ccc(-c2nc(NCc3ccco3)c3ccccc3n2)cc1 | 0 | 2 | 9 | 26 | -9
COc1ccc2cc(C(N)=O)c(=Nc3ccc(C)cc3)oc2c1 | 0 | 0 | -13 | 8 | -11
Cc1cccc(NC(=S)NNC(=O)c2cccc(C)c2)c1 | / | / | / | / | -6
